OTUD3 inh = blocks human OTUD3 ubiquitin-rhodamine cleavage | Q5T2D3 | purified OTUD3, Ub-rhodamine fluorescence, 2 h | AID 1645858 | inhibition, % at 25 µM | 47,000 compounds, 0.7% hits
USP8 block = inhibitors of human USP8 deubiquitinase | P40818 | purified USP8, Ub-rhodamine cleavage fluorescence, 30 min | inhibition, % at 20 µM | 47,000 compounds, 4.2% hits | AID 1645853
USP30 inh = blocks human USP30 ubiquitin-rhodamine cleavage; Q70CQ3; purified USP30, Ub-rhodamine cleavage fluorescence; inhibition, % at 25 µM; 47,000 compounds, 5.3% hits; AID 1645860
USP28 inh = blocks human USP28 ubiquitin-rhodamine cleavage | AID 1645857 | 47,000 compounds, 3% hits | purified USP28, Ub-rhodamine cleavage fluorescence, 30 min | Q96RU2 | inhibition, % at 25 µM
USP17 block = blocks human USP17 ubiquitin-rhodamine cleavage; A8MUK1; purified USP17, Ub-rhodamine cleavage fluorescence, 3 h; inhibition, % at 50 µM; 47,000 compounds, 6.5% hits; AID 1645855
Of the large screens only hits and unclear results are named; the others gave an inactive call. An excerpt weighted towards active compounds, which were near 13% of everything screened. Cut-off read from the data, not from the text of the source: active = inhibition above about 30%; inactive = the rest.

Cn1cc2c(n1)c(=O)n(Cc1ccc(F)cc1)c(=O)n2CC(=O)Nc1ccccc1F	USP17 block 42.4
O=C(Cn1c(=O)n(-c2ccccc2)c(=O)c2oc3ccccc3c21)N1CCCC1	none
O=C(NCc1csc2ccccc12)c1ccc(Cl)cc1	USP30 inh 45.4
O=C(Nc1ccc(OC(F)(F)F)cc1)NC1CCCc2ccccc21 (configuration not stated)	none
COc1ccc(CNC(=O)CCn2c(=O)c3sccc3n(Cc3cccc([N+](=O)[O-])c3)c2=O)cc1	none
Cc1csc2ncc(C(=O)N3CCN(c4ccccc4F)CC3)c(=O)n12	OTUD3 inh 38
Cc1ccc(C)c(NC(=O)c2cc(-c3cccnc3)n[nH]2)c1	none (no result: USP17 block)
O=C1C/C(=C\c2cccc(Br)c2)Cc2ccccc21	USP28 inh 34.0
COc1ccc(CCNC(=O)Cn2c(=O)c3sccc3n(Cc3cccc([N+](=O)[O-])c3)c2=O)cc1OC	USP30 inh 44.5
COc1ccccc1Nc1ncc(C(=O)NCc2ccc3c(c2)OCO3)c2ccccc12	USP8 block 63, USP17 block 32
Cc1ccc(Cn2c(=O)n(CCC(=O)NCCc3ccccc3)c(=O)c3ccccc32)cc1	USP8 block 34, USP30 inh 63, USP17 block 46
O=C(OCC(=O)c1cccs1)c1ccc(Cl)cc1	none
CC(=O)Nc1ccc(NC(=O)c2ccc(N3C(=O)N4CCc5c([nH]c6ccccc56)[C@@]4(C)C3=O)cc2)cc1	USP28 inh 30.6
COCCCn1c(C(N)=O)cc2c(=O)n3cccc(C)c3nc21	USP17 block 40
O=C(CCc1nc2sc3c(c2c(=O)[nH]1)CCCCC3)Nc1ccccc1	none
NC(=O)C1CCCN(C(=O)c2ccc3c(c2)OCC(=O)N3CC(=O)c2ccc(Cl)cc2)C1 (configuration not stated)	none
Cc1ccc(Cn2cc(-c3noc(-c4ccncc4)n3)nn2)cc1	USP17 block 79
O=c1c2ccccc2ncn1C1CCN(S(=O)(=O)c2ccccc2F)CC1	USP17 block 51.2
Cc1ccc2nc([C@H]3CCN(Cc4ccc(C(=O)O)cc4)C3)[nH]c2c1	none
COc1ccc2nc(NC(=O)c3ccccc3-c3ccc(C(F)(F)F)cc3)sc2c1	none
Cc1nc2ccccc2c(-c2ccccc2)c1C(=O)Nc1ccccc1	USP30 inh 38
O=C(Nc1ccccc1)C(C(=O)Nc1ccccc1)c1ccccc1	USP30 inh 31
CC(C)NC(=O)COc1ccccc1-c1nnc(-c2ccccc2)o1	USP30 inh 50
COC(=O)c1ccc(CNC(=O)c2ccc3c(c2)OCCO3)cc1	none (no result: USP30 inh, USP28 inh)
SC(COCc1ccccc1)CN1CCN(c2ccccc2)CC1 (configuration not stated)	OTUD3 inh 33, USP30 inh 44
CN(CCc1noc(-c2ccccc2Cl)n1)C(=O)c1ccc(C#N)cc1	USP30 inh 31
Cn1ncc2c(=O)n(Cc3cccc(Cl)c3)cnc21	USP28 inh 65.1
Cc1cc([N+](=O)[O-])nn1CCCC(=O)Nc1ccc2c(c1)OCO2	USP8 block 45
CNc1cc(C2CCCN2S(=O)(=O)N2CCOCC2)ccn1 (configuration not stated)	none
NC(=O)c1cc(CC2CCCN(C(=O)c3ccccc3)CC2)ncn1 (configuration not stated)	none
Cc1cccn2c(=O)c3cc(C(=O)Nc4ccc5c(c4)OCCO5)n(Cc4ccccc4)c3nc12	none
Cc1ccc(S(=O)(=O)Nc2ccccc2CCc2nc3ccccc3[nH]2)cc1	none
C[C@]12C(=O)N(c3ccc(C(=O)NCc4ccc(F)cc4)cc3)C(=O)N1CCc1c2[nH]c2ccccc12	USP30 inh 52.0, USP17 block 34.6
Cn1c(SCC(=O)NCc2ccccc2)nnc1-c1cc2ccccc2o1	USP8 block 30
CC(=O)N1CC[C@@H]2Oc3ccccc3S(=O)(=O)N(CCN(C)C)[C@H]2CC1	none
O=C(N1CCCCC1)C1(Cc2ccccc2-c2cccnc2)CCOCC1	none
CCC(=O)NNC(=O)c1c(O)c2ccccc2n(CC)c1=O	USP8 block 50.8
CCn1c(=O)c(C(=O)Nc2ccc(Br)cc2)nc2ccccc21	USP17 block 34
COc1ccc(C2CC(=O)Nc3n[nH]c(-c4ccccc4)c32)cc1OC (configuration not stated)	USP30 inh 70
O=C(Nc1nc2c(s1)CCC2C(=O)Nc1ccc2c(c1)OCO2)c1ccccc1 (configuration not stated)	USP8 block 38
O=C(COC(=O)c1cnccn1)Nc1cccc(Oc2ccccc2)c1	none
O=C(Cn1nc(-c2ccccc2)cc(NC(=O)c2ccccc2)c1=O)Nc1ccc(F)cc1	USP30 inh 39, USP17 block 39
CCOC(=O)c1[nH]c(C)c(CN(Cc2ccco2)C(=O)C2CCCCC2)c1C	none
O=C(/C=C/c1ccc2c(c1)OCO2)c1ccc(-n2cncn2)cc1	USP17 block 44.8 (no result: USP30 inh, USP28 inh)
Cc1ccc(S(=O)(=O)N(CC(C)C)C2CCS(=O)(=O)C2)cc1 (configuration not stated)	none (no result: USP17 block)
COCc1cc(Sc2ccc(OC)cc2)nc(-c2ccccc2)n1	none
CCOc1ccc(C2C3=C(CCCC3=O)Nc3nc4ccccc4n32)cc1OC (configuration not stated)	none
COc1ccccc1N1CCN(C(=O)CCC2=NS(=O)(=O)c3ccc(C)cc3N2)CC1	none
Fc1ccc(Cn2cc(-c3noc(-c4cccnc4)n3)nn2)cc1	none
COc1ccc2ncc(S(=O)(=O)c3ccccc3)c(N3CCN(C)CC3)c2c1	none
O=C(Nc1cccc(-c2ccc(N3CCOCC3)nn2)c1)c1cccc(C(F)(F)F)c1	none
O=C(c1ccccc1F)N1CCN(Cc2noc(-c3ccccc3)n2)CC1	none
Cc1cccc(NC(=O)c2ccc3c(c2)N(S(C)(=O)=O)CC3)c1C	none
O=C(NCc1ccc(Br)cc1)c1cc(-c2cccnc2)n[nH]1	USP8 block 90, USP17 block 37
NS(=O)(=O)c1cccc(NC(=O)CCc2nc3ccccc3s2)c1	none
Cc1noc(-c2cc(=O)n(CC(=O)NCc3ccccc3F)c3ccccc23)n1	USP30 inh 46, USP17 block 58
CCOC(=O)c1cc(OCC(=O)Nc2ccccc2)c2cc(Cl)ccc2n1	USP17 block 40
CCn1c(Cn2cccn2)nc2cc(NC(=O)c3ccc(F)cc3)ccc21	USP28 inh 53
CCc1ccc(S(=O)(=O)c2cnc3ccc(C)cc3c2N2CCCCC2)cc1	none
Cc1cc(NC(=O)c2cc(-c3ccccn3)n[nH]2)ccc1Br	none
